Laboratory results taken from the supplement of paper PMC10849652.
About 7,900 targets were measured; listed, in parts, are those with a hit and a random draw of the rest. About 0.6% of all pairs of compound and target were hits.

Compound: CC(C)C[C@@H](C=O)NC(=O)[C@H](CC(C)C)NC(=O)[C@H](CC(C)C)NC(=O)OCc1ccccc1
Experiment: log2 fold change, soluble protein after heating vs DMSO (PISA); higher = thermal stabilisation; K562 cells, 10 uM, 30 min; active = over 0.2 and 3.5 SD of the protein, either way, in both replicates (recomputed)
How it was run: (§1)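 Soluble protein was defined as the supernatant after 21,000xg for 90 min. It came from K562 cells at 2×10^6 cells/mL given 10 μM compound for 30 min, heated in aliquots for 3 min across 48°C-58°C, pooled, and extracted in PBS with 0.5% NP-40 at 4°C, and was quantified by TMTpro 16plex LC-MS/MS with equalised channel sums. Thermal stability against control samples, from duplicates, is reported as log2 fold change.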

UniProt O95433, sequence (O95433 whole entry, looked up): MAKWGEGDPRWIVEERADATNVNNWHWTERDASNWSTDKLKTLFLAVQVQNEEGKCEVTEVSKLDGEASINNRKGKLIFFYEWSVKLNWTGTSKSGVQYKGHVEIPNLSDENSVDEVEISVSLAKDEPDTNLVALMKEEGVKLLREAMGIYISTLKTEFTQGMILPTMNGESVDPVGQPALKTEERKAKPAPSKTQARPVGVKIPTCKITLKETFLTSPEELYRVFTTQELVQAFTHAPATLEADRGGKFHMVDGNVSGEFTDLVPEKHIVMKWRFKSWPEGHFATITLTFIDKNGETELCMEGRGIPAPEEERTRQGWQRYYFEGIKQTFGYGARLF
UniProt Q9NSY1, sequence (Q9NSY1 whole entry, looked up): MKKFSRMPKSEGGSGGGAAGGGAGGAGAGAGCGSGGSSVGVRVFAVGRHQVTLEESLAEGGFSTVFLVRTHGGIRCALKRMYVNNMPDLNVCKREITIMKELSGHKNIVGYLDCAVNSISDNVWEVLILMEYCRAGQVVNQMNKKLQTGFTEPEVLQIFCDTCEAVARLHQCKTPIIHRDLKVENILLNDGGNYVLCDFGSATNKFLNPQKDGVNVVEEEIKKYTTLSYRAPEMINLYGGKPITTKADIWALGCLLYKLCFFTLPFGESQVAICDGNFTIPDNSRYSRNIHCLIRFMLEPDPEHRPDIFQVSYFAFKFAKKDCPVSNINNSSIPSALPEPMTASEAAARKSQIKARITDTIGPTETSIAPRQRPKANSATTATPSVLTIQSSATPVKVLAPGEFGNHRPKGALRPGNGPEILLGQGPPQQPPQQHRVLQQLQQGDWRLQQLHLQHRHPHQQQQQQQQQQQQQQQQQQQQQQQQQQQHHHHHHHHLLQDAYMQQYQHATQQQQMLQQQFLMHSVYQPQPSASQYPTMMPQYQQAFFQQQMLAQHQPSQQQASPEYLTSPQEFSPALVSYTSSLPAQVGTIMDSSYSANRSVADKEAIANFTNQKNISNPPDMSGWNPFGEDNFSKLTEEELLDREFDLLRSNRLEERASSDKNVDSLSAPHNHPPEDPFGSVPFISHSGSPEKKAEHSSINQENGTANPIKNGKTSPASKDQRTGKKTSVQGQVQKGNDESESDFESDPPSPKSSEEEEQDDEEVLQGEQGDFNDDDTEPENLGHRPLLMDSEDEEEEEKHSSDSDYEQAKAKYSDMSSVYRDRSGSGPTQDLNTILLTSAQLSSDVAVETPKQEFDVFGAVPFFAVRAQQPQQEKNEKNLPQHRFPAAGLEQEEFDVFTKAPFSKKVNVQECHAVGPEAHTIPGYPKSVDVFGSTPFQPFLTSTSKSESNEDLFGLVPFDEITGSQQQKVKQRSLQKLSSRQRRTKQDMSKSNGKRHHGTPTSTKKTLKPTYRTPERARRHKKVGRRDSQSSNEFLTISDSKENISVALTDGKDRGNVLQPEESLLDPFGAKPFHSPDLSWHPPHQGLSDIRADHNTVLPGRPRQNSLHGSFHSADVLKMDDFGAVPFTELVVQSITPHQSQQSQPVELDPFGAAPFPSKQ
UniProt O14965, sequence (O14965 whole entry, looked up): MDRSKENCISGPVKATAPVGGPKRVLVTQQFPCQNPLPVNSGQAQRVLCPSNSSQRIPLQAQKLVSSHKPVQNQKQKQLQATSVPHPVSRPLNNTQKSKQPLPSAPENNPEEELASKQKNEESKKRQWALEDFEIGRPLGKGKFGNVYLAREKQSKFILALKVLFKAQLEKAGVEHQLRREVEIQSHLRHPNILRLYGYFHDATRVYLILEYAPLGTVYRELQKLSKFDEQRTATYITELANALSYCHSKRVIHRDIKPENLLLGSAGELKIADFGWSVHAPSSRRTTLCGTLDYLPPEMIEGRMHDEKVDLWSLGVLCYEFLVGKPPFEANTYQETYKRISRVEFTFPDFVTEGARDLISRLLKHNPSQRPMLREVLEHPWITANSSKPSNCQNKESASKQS
UniProt P21283, sequence (P21283 whole entry, looked up): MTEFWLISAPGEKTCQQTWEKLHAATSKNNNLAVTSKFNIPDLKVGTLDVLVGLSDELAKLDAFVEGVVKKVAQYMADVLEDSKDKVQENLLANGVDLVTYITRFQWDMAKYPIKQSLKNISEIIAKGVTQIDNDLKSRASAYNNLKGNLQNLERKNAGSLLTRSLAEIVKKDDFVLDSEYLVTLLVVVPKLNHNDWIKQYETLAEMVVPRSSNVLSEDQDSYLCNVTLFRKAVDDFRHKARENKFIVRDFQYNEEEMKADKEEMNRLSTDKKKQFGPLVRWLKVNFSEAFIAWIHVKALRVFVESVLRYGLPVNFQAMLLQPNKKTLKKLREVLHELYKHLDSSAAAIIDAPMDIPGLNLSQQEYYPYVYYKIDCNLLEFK
UniProt P78363, sequence (P78363 whole entry, looked up): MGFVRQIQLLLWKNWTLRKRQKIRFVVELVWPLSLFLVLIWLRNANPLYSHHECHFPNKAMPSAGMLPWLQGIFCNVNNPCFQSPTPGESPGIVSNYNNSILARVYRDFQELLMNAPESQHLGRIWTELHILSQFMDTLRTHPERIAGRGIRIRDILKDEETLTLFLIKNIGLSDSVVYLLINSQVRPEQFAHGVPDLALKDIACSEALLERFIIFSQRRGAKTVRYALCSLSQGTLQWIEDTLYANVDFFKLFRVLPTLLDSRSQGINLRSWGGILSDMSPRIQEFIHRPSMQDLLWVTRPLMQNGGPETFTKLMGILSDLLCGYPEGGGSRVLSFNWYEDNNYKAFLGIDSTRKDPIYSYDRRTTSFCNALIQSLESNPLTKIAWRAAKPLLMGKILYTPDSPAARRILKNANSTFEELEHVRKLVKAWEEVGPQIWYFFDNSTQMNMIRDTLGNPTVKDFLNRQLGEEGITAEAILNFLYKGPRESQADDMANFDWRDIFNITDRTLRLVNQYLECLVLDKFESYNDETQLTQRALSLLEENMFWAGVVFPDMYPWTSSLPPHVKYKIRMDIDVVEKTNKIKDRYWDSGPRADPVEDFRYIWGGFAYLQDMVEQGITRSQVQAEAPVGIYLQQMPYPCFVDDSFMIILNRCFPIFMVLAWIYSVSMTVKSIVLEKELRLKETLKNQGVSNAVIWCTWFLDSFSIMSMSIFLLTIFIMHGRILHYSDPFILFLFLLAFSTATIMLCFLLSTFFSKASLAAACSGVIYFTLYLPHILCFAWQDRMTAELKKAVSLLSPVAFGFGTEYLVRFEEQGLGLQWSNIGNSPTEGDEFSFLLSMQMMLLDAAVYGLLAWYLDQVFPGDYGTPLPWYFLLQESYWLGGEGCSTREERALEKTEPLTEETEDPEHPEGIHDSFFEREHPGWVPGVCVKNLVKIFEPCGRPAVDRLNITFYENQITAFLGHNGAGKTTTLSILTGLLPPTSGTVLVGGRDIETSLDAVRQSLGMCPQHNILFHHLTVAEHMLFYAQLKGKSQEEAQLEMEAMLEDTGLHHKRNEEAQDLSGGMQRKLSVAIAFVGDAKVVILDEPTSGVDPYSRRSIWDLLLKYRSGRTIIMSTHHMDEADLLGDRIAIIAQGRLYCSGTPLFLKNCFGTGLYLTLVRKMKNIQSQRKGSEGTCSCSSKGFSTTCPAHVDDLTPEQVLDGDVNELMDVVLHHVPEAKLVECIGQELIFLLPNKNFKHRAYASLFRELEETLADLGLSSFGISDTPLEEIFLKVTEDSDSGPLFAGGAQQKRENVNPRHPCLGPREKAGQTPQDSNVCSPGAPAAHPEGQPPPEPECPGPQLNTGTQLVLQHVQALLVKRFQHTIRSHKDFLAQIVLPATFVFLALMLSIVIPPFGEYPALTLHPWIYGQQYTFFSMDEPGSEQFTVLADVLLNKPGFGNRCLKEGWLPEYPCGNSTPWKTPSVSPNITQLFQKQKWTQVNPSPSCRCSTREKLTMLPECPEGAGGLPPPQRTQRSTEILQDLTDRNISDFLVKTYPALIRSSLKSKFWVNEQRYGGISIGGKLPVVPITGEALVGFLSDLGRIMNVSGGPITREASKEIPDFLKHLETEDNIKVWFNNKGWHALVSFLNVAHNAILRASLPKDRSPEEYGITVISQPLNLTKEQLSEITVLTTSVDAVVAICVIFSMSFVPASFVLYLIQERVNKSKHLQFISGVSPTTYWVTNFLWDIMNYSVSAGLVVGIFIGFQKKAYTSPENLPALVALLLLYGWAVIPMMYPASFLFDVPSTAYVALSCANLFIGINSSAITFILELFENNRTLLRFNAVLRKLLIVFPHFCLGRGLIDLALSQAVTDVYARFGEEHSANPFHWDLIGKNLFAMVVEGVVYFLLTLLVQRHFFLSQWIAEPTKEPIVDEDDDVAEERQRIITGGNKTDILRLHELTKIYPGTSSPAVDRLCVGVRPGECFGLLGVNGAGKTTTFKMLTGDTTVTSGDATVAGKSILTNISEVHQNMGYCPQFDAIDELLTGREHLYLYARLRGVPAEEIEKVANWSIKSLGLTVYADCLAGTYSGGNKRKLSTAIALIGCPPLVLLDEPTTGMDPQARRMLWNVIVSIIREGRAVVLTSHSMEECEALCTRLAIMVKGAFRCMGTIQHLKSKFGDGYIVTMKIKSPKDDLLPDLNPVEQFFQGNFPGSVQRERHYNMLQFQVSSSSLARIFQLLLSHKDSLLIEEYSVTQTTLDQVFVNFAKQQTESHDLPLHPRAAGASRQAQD
UniProt Q9Y6E2, sequence (Q9Y6E2 whole entry, looked up): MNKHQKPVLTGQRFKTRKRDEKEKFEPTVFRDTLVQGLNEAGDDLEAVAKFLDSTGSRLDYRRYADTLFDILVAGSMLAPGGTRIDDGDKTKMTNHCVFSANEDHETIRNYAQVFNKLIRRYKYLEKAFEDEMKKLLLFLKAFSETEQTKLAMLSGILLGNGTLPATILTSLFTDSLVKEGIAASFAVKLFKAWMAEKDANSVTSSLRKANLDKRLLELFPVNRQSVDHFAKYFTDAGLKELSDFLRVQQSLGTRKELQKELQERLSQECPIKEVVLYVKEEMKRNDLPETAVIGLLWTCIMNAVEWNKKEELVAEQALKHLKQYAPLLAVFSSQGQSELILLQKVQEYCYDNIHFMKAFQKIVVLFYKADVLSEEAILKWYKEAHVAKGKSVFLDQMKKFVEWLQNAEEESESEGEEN

log2 fold change, inactive:
AHSA1 (UniProt O95433) -0.008
AARS2 (UniProt Q5JTZ9) -0.013
APOB (UniProt P04114) 0.403
ABCA4 (UniProt P78363) 0.481
ANAPC2 (UniProt Q9UJX6) 0.055
ATP12A isoform 2 (UniProt P54707) -0.005
BRD8 (UniProt Q9H0E9) 0.098
ATP6V1C1 (UniProt P21283) 0.052
BMP2K (UniProt Q9NSY1) 0.085
ALDH9A1 isoform 3 (UniProt P49189) -0.022
ARFGAP2 (UniProt Q8N6H7) -0.005
BRAP (UniProt Q7Z569) -0.093
AP2S1 (UniProt P53680) -0.07
AHCYL1 (UniProt O43865) 0.001
ADAM15 (UniProt Q13444) 0.053
BUB1B isoform 3 (UniProt O60566) 0.09
AP2A1 (UniProt O95782) -0.06
BPHL (UniProt Q86WA6) 0.071
ARAF (UniProt P10398) 0.021
ATAD3B (UniProt Q5T9A4) 0.066
ATG9A (UniProt Q7Z3C6) 0.06
AURKA (UniProt O14965) 0.16
BID isoform 2 (UniProt P55957) 0.012
ATP9B (UniProt O43861) -0.024
ARFGEF1 (UniProt Q9Y6D6) -0.019
ATP6V0A1 isoform 3 (UniProt Q93050) 0.125
AMD1 (UniProt P17707) 0.276
ATL2 (UniProt Q8NHH9) -0.001
ALDH18A1 (UniProt P54886) 0
ACTR1B (UniProt P42025) -0.071
BZW2 (UniProt Q9Y6E2) -0.003
ACSL5 isoform 3 (UniProt Q9ULC5) -0.001
ACSL1 (UniProt P33121) -0.057
ATIC (UniProt P31939) -0.044
ADD1 isoform 3 (UniProt P35611) -0.003
ACAD9 (UniProt Q9H845) -0.036

Compound: CC(C)N(C[C@H]1O[C@@H](n2cnc3c(N)ncnc32)[C@H](O)[C@@H]1O)[C@H]1C[C@@H](CCc2nc3cc(C(C)(C)C)ccc3[nH]2)C1 [pinometostat]
Experiment: as above
How it was run: as §1

log2 fold change, inactive:
AHSA1 (UniProt O95433) -0.045
AARS2 (UniProt Q5JTZ9) 0.006
APOB (UniProt P04114) -0.171
ABCA4 (UniProt P78363) -0.06
ANAPC2 (UniProt Q9UJX6) 0.078
ATP12A isoform 2 (UniProt P54707) -0.03
BRD8 (UniProt Q9H0E9) 0.001
ATP6V1C1 (UniProt P21283) 0.068
BMP2K (UniProt Q9NSY1) -0.008
ALDH9A1 isoform 3 (UniProt P49189) -0.013
ARFGAP2 (UniProt Q8N6H7) 0.046
BRAP (UniProt Q7Z569) 0.033
AP2S1 (UniProt P53680) 0.038
AHCYL1 (UniProt O43865) -0.048
ADAM15 (UniProt Q13444) 0.046
BUB1B isoform 3 (UniProt O60566) 0.11
AP2A1 (UniProt O95782) 0
BPHL (UniProt Q86WA6) 0.061
ARAF (UniProt P10398) 0.043
ATAD3B (UniProt Q5T9A4) 0.276
ATG9A (UniProt Q7Z3C6) 0.015
AURKA (UniProt O14965) 0.033
BID isoform 2 (UniProt P55957) -0.018
ATP9B (UniProt O43861) -0.064
ARFGEF1 (UniProt Q9Y6D6) 0.001
ATP6V0A1 isoform 3 (UniProt Q93050) 0.198
AMD1 (UniProt P17707) -0.025
ATL2 (UniProt Q8NHH9) 0.035
ALDH18A1 (UniProt P54886) -0.053
ACTR1B (UniProt P42025) 0.003
BZW2 (UniProt Q9Y6E2) -0.011
ACSL5 isoform 3 (UniProt Q9ULC5) 0.095
ACSL1 (UniProt P33121) 0.008
ATIC (UniProt P31939) -0.04
ADD1 isoform 3 (UniProt P35611) -0.001
ACAD9 (UniProt Q9H845) -0.028
